Measured values published in PubChem BioAssay AID1159580 (chemical genetic matrix, 2015).
The campaign covered roughly 5,500 compounds. About 2,000 (36%) were called active. About 18% were inconclusive and are not listed. Cut-off read from the data, not from the text of the source: active = normalized growth mostly below about 0.91 (no sharp cut-off); inconclusive = no clear call, values can overlap the other calls; inactive = mostly above about 0.92. The list shows a part of the results.

Assay: chemical genetic growth profiling, strain panel (AID 1159580);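 note: tested at 20 µM; growth read once vehicle control cultures reached saturation at 30 °C; 1 = growth at the plate median or of vehicle wells; lower values mean less growth of the strain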
Settings: growth OD

Measured: normalized growth

CCC(c1ccc(O)cc1)C(CC)c1ccc(O)cc1 (stereo not drawn)
active: S. cerevisiae deletion strains, locus YKL009W, strain mrt4, active compounds read low 0.871 | S. cerevisiae deletion strains, locus YLL026W, active compounds read low 0.862 | S. cerevisiae deletion strains, locus YLR027C, strain aat2, active compounds read low 0.829 | S. cerevisiae deletion strains, locus YLR039C, strain RIC1, active compounds read low 0.6 | S. cerevisiae deletion strains, locus YLR221C, strain rsa3, active compounds read low 0.828 | S. cerevisiae deletion strains, locus YLR258W, strain gsy2, active compounds read low 0.902 | S. cerevisiae deletion strains, locus YLR262C, strain YPT6 (second series), active compounds read low 0.396 | S. cerevisiae deletion strains, locus YLR262C, strain YPT6, active compounds read low 0.575 | S. cerevisiae deletion strains, locus YLR320W, strain mms22, active compounds read low 0.868 | S. cerevisiae deletion strains, locus YML120C, strain ndi1, active compounds read low 0.733 | S. cerevisiae deletion strains, locus YMR058W, strain fet3, active compounds read low 0.864 | S. cerevisiae deletion strains, locus YMR205C, strain PFK2, active compounds read low 0.844 | S. cerevisiae deletion strains, locus YMR307W, strain GAS1, active compounds read low 0.592 | S. cerevisiae deletion strains, locus YNL071W, strain lat1, active compounds read low 0.786 | S. cerevisiae deletion strains, locus YNL307C, strain MCK1, active compounds read low 0.877 | S. cerevisiae deletion strains, locus YOR001W, strain rrp6, active compounds read low 0.808 | S. cerevisiae deletion strains, locus YOR106W, strain vam3, active compounds read low 0.804 | S. cerevisiae deletion strains, locus YOR184W, strain ser1, active compounds read low 0.761 | S. cerevisiae deletion strains, locus YPL051W, strain arl3, active compounds read low 0.849
inactive: S. cerevisiae deletion strains, locus YJR075W, strain HOC1, active compounds read low 1.01 | S. cerevisiae deletion strains, locus YKL068W, active compounds read low 0.99 | S. cerevisiae deletion strains, locus YKL085W, strain MDH1 (second series), active compounds read low 0.984 | S. cerevisiae deletion strains, locus YKL085W, strain MDH1, active compounds read low 0.984 | S. cerevisiae deletion strains, locus YKL160W, strain elf1, active compounds read low 0.928 | S. cerevisiae deletion strains, locus YKL190W, strain CNB1, active compounds read low 0.994 | S. cerevisiae deletion strains, locus YKR001C, strain vps1, active compounds read low 0.99 | S. cerevisiae deletion strains, locus YKR026C, strain gcn3, active compounds read low 0.982 | S. cerevisiae deletion strains, locus YKR091W, strain srl3, active compounds read low 1 | S. cerevisiae deletion strains, locus YLL001W, strain dnm1, active compounds read low 0.943 | S. cerevisiae deletion strains, locus YLL041C, strain sdh2, active compounds read low 0.976 | S. cerevisiae deletion strains, locus YLR058C, strain SHM2, active compounds read low 1 | S. cerevisiae deletion strains, locus YLR102C, strain apc9, active compounds read low 1.01 | S. cerevisiae deletion strains, locus YLR268W, strain sec22, active compounds read low 0.912 | S. cerevisiae deletion strains, locus YLR330W, strain CHS5, active compounds read low 1.01 | S. cerevisiae deletion strains, locus YLR342W, strain FKS1 (second series), active compounds read low 0.962 | S. cerevisiae deletion strains, locus YLR342W, strain FKS1, active compounds read low 0.938 | S. cerevisiae deletion strains, locus YLR357W, strain rsc2, active compounds read low 0.984 | S. cerevisiae deletion strains, locus YLR370C, strain arc18, active compounds read low 0.993 | S. cerevisiae deletion strains, locus YLR371W, strain rom2, active compounds read low 1.01 | S. cerevisiae deletion strains, locus YLR384C, strain iki3, active compounds read low 1.01 | S. cerevisiae deletion strains, locus YLR418C, strain cdc73, active compounds read low 0.871 | S. cerevisiae deletion strains, locus YML016C, strain PPZ1, active compounds read low 0.996 | S. cerevisiae deletion strains, locus YML032C, strain rad52, active compounds read low 0.935 | S. cerevisiae deletion strains, locus YML124C, strain tub3, active compounds read low 1.01 | S. cerevisiae deletion strains, locus YMR078C, strain ctf18, active compounds read low 0.994 | S. cerevisiae deletion strains, locus YMR125W, strain sto1, active compounds read low 1.01 | S. cerevisiae deletion strains, locus YMR129W, active compounds read low 0.957 | S. cerevisiae deletion strains, locus YMR223W, strain ubp8, active compounds read low 0.94 | S. cerevisiae deletion strains, locus YMR231W, strain pep5, active compounds read low 1.01 | S. cerevisiae deletion strains, locus YMR263W, strain SAP30, active compounds read low 0.973 | S. cerevisiae deletion strains, locus YNL067W, strain RPL9B, active compounds read low 0.956 | S. cerevisiae deletion strains, locus YNL128W, strain TEP1, active compounds read low 1.02 | S. cerevisiae deletion strains, locus YNL153C, strain GIM3, active compounds read low 0.982 | S. cerevisiae deletion strains, locus YNL209W, strain ssb2, active compounds read low 0.976 | S. cerevisiae deletion strains, locus YNL233W, strain BNI4, active compounds read low 0.974 | S. cerevisiae deletion strains, locus YNL248C, strain rpa49, active compounds read low 0.942 | S. cerevisiae deletion strains, locus YNL250W, strain rad50, active compounds read low 0.985 | S. cerevisiae deletion strains, locus YNL271C, strain bni1, active compounds read low 0.985 | S. cerevisiae deletion strains, locus YNL298W, strain CLA4, active compounds read low 0.912 | S. cerevisiae deletion strains, locus YNL322C, strain KRE1 (second series), active compounds read low 0.985 | S. cerevisiae deletion strains, locus YNL322C, strain KRE1, active compounds read low 1.01 | S. cerevisiae deletion strains, locus YNR049C, strain mso1, active compounds read low 1 | S. cerevisiae deletion strains, locus YNR052C, strain pop2, active compounds read low 0.938 | S. cerevisiae deletion strains, locus YOL006C, strain TOP1, active compounds read low 0.769 | S. cerevisiae deletion strains, locus YOL012C, strain htz1 1.31 | S. cerevisiae deletion strains, locus YOL147C, strain pex11, active compounds read low 0.997 | S. cerevisiae deletion strains, locus YOR061W, strain CKA2, active compounds read low 0.984 | S. cerevisiae deletion strains, locus YOR069W, strain VPS5, active compounds read low 0.999 | S. cerevisiae deletion strains, locus YOR070C, strain gyp1, active compounds read low 0.942 | S. cerevisiae deletion strains, locus YOR080W, strain dia2, active compounds read low 0.974 | S. cerevisiae deletion strains, locus YOR083W, strain WHI5, active compounds read low 0.899 | S. cerevisiae deletion strains, locus YOR136W, strain idh2, active compounds read low 0.996 | S. cerevisiae deletion strains, locus YOR144C, strain elg1, active compounds read low 1.01 | S. cerevisiae deletion strains, locus YOR265W, strain rbl2, active compounds read low 0.966 | S. cerevisiae deletion strains, locus YOR270C, strain vph1, active compounds read low 0.792 | S. cerevisiae deletion strains, locus YOR290C, strain snf2, active compounds read low 0.953 | S. cerevisiae deletion strains, locus YOR316C, strain cot1, active compounds read low 1.01 | S. cerevisiae deletion strains, locus YPL055C, strain LGE1, active compounds read low 0.979 | S. cerevisiae deletion strains, locus YPL078C, strain atp4, active compounds read low 0.895 | S. cerevisiae deletion strains, locus YPL106C, strain sse1, active compounds read low 0.93 | S. cerevisiae deletion strains, locus YPL240C, strain hsp82, active compounds read low 0.971 | S. cerevisiae deletion strains, locus YPL241C, strain CIN2, active compounds read low 0.998 | S. cerevisiae deletion strains, locus YPR119W, strain clb2, active compounds read low 1 | S. cerevisiae deletion strains, locus YPR141C, strain kar3, active compounds read low 0.994 | S. cerevisiae deletion strains, locus YPR163C, strain tif3, active compounds read low 1.02 | S. cerevisiae deletion strains, locus YPR167C, strain met16, active compounds read low 0.987 | S. cerevisiae deletion strains, strain wtn01, active compounds read low 0.959 | S. cerevisiae strains, strain wild type, active compounds read low 0.995
